Assay outcomes from PubChem BioAssay.
Hits are enriched below; roughly 12% of the tested compounds scored in any of these assays.
G9a block = blocks human histone lysine methyltransferase G9a | Q96KQ7 | G9a H3K9 monomethylation, AlphaScreen, 2 h | Potency, µM (titrated, usually from 102 µM), most hits filed as inhibitors | hit rate 8.8% among 350,000 | AID 504332; further: nearly all actives have a fitted effect of over 75% in size
Target sequence (Q96KQ7 913-1193 limits assumed): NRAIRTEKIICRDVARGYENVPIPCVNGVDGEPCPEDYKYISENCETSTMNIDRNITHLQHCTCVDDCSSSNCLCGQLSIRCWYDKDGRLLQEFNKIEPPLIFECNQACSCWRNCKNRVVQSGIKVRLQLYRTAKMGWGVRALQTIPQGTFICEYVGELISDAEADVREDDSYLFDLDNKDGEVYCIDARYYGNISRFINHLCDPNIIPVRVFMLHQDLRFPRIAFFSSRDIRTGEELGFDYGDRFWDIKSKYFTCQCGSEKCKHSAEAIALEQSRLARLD
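Enzyme 20 nM + cpd, 15 min RT; add b-H3K9 pep 500 nM / SAM 20 uM; 2 h RT; anti-H3K9me1 Ab 0.5 ug/mL + SA donor / anti-rabbit acceptor beads 20 ug/mL each, 10 min; AlphaScreen read.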
BAZ2B block = blocks human BAZ2B. AlphaScreen BAZ2B-H3K14Ac peptide displacement. Potency, µM (top dose mostly 114 µM), actives largely listed as inhibitors. hit rate 4.4% among 360,000. Q9UIF8; further: nearly all actives have a fitted effect of over 60% in size
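Protein-peptide AlphaScreen: BAZ2B 50 nM, b-H3K14Ac 50 nM, 1x PBS pH 7.4 + 0.01% Tween-20. Preincubation 30 min RT; cpd 30 min RT (top 110 uM); beads 20 min RT, light-protected.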
L3MBTL1 block = blocks human L3MBTL1; Q9Y468; AlphaScreen L3MBTL1–H3K9me1 peptide binding; Potency, µM (doses to about 57.1 µM), most hits filed as inhibitors; hit rate 0.66% among 230,000; further: nearly all actives have a fitted effect of over 60% in size
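Displacement of a biotinylated histone H3(1-15) peptide monomethylated at Lys9 (75 nM) from L3MBTL1 (50 nM) was measured by AlphaScreen after a 30 min room-temperature compound incubation; cefsulodin titration served as intraplate control.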
JMJD2A Tudor inh = blocks the human JMJD2A Tudor domain | O75164 | AlphaScreen JMJD2A-Tudor / H3K4me3 peptide binding | Potency, µM (titrated, usually from 114 µM), most hits filed as inhibitors | hit rate 4.4% among 390,000; further: nearly all actives have a fitted effect of over 50% in size
HP1b chromo inh = blocks HP1-beta chromodomain binding to methylated histone tails | P83916 | AlphaScreen HP1-beta / biotin-H3K9me3 peptide binding | Potency, µM (titrated, usually from 114 µM), hits mostly inhibitors | hit rate 0.56% among 390,000; further: nearly all actives have a fitted effect of over 70% in size
Target sequence (P83916 whole entry, looked up): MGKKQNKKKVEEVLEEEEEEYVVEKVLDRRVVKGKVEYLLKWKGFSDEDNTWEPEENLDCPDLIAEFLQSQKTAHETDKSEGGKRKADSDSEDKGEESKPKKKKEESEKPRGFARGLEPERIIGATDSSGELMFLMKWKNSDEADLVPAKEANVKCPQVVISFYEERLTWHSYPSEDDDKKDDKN
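AlphaScreen: HP1-beta (50 nM) preformed 30 min with biotin-H3(1-18)K9me3 peptide (50 nM) in PBS pH 7.4, 0.01% Tween-20. Compound added for 30 min at RT, then streptavidin donor/nickel chelate acceptor beads (10 ug/mL) for 30 min.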
Sfp inh = Sfp phosphopantetheinyl transferase inhibition; Biochemical Sfp PPTase activity, qHTS; Potency, µM, most hits filed as inhibitors; hit rate 3.5% among 310,000; AID 1490;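 further: the enzyme is Sfp with the accession as filed and its product quenches rhodamine fluorescence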
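With Hepes-Na pH 7.6 buffer containing 10 mM MgCl2, Sfp (15 nM) modified BHQ-2-YbbR (12.5 uM) using rhodamine-CoA (5 uM). Two reads 30 minutes apart at 525/598 nm yielded each well's rate.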
A number is an active result; 0 = inactive; ? = inconclusive; - = no result shown; [ ] = dose if it differs, or a comment. The call rests on the fitted dose curve; in most records, active means well fitted curve in the direction sought with a large enough effect; inconclusive means small, poorly fitted or top-dose-only effect, or another doubt; inactive means no such curve, though single readings can be large; an effect the other way counts as inactive or inconclusive.

SMILES	G9a block	BAZ2B block	L3MBTL1 block	JMJD2A Tudor inh	HP1b chromo inh	Sfp inh
COc1ccc(NC2C=CS(=O)(=O)C2)cc1 (configuration not stated)	0	0	-	0	0	0
O=C(CSc1nnc(CNc2cccc(C(F)(F)F)c2)n1Cc1ccco1)NCc1ccco1	0	0	0	0[11.4 µM]	0	0
COc1ccc(-n2c(=O)c3ccc(C(=O)NCc4ccc(C)cc4)cc3n(CC(=O)Nc3ccc(F)cc3)c2=O)cc1	0	-	-	0	0	-
Cc1cc(O)c2c(c1O)C(=O)C(O)=C(O)C2=O	-	-	-	-	-	45µM
CNC(=O)c1ccc(Nc2nnc(-c3ccc(C)c(S(=O)(=O)N4CCOCC4)c3)c3ccccc23)cc1	0	0	-	0	0	-
CCOC(=O)c1c(NC(=O)COc2ccc(Br)cc2)sc(C(C)=O)c1C	14.1µM	0	-	0	0	-
O=C(CN1CCc2ccccc2C1)Nc1ccc(F)cc1	0	0	0	0	0	0
Cc1ccc2c(c1)c1c3n2CCN(C(=O)CN2CCN(C)CC2)C3CCC1 (configuration not stated)	45µM	?	0	?	0	0
C/C(=N\NC(=O)CSCc1ccccc1Cl)c1cc(O)ccc1O	-	39.8µM	0	?	?	?
O=C(CSc1nnc2scc(-c3ccc(Cl)cc3)n12)Nc1ccc(F)cc1	0	0	-	0	0	-
O=C(COC(=O)c1cc(S(=O)(=O)N2CCOCC2)c(Cl)cc1Cl)NC1CC1	0.631µM	0	0	0	0	-
Cc1[nH]n(-c2ccccc2)c(=O)c1N=Nc1ccc2c(c1)OCO2	3.16µM	1.78µM	-	?	0	0
O=S(=O)(NCc1ccco1)c1ccc2ccccc2c1	0	?	-	0	0	0
Cc1ccc(O)c(C2=NNC(O)(C(F)(F)F)C2)c1 (configuration not stated)	56µM	0	-	0	0	0
O=C(CSC(=S)N1CCCC1)c1cc(Br)cc(Br)c1O	20µM	40µM	-	?	?	0
COCCCNC(=O)Cn1nc(N2CCN(c3ccccc3)CC2)ccc1=O	0	0	-	0	0	-
CN1CCN(c2ncncc2-c2cccnc2)CC1	0[0.501 µM]	-	-	-	-	0
COC(=O)c1ccc(C(=O)NCCCCO)cc1	0	0	0	0	0	0
CCOC(=O)c1cc(CNC(=O)c2c(C)oc3c2CCCC3)c(C)o1	50.1µM	?	0	0	0	0
CC(C)(C)C(=O)NCC12C=CC(O1)C1C(=O)N(c3ccccc3)C(=O)C12 (configuration not stated)	1.6µM	0	0	56µM	?	0
O=[N+]([O-])c1ccc2c3n([n+]([O-])c2c1)CCN=C3c1ccc(Cl)cc1	0[2.33 µM]	50µM	0	?	0	-
COc1ccc(-c2onc3ccc(Cl)cc23)cc1	?	0	-	0	0	50µM
COc1cc(CN2CCCC(C)C2)ccc1OCc1ccccc1 (configuration not stated)	-	0	0	0	0	0
O=C(CSc1nnc(-c2ccccc2O)o1)N1CCOCC1	0	79µM	-	56µM	0	0
CCN1C(=O)/C(=C/N2CCc3ccccc3C2)SC1=S	-	0	0	0	0	0
O=c1[nH][nH]c(-c2ccccc2O)c1C(C[N+](=O)[O-])c1cccc(Cl)c1 (configuration not stated)	0	0	0	0	0	0
COc1ccc(N2C(=O)C(Cl)=C(NCc3ccccc3)C2=O)cc1	44.7µM	0	-	0[11.4 µM]	0	0
Cc1ccc2c(CN3CCN(CCO)CC3)cc(=O)oc2c1C	0	0	-	0	0	0
Cc1nonc1NC(=O)CSc1nnc(-c2ccoc2C)n1CC(C)C	?	0	0	0	0	0
COc1ccccc1N1C(=O)CSC1=NC(=O)c1ccccc1	-	0	0	0	0	0
